# Results reported in the supplement of paper PMC6607015.
# Where a name gives a salt, the structure may show the parent alone.
# What was measured:
# Conditions in all cases: compound concentration in added solution (µM; 5 µl added to 20 µl cells): 10; 18 h
# A431 [1] = test: LBPA endosome anti-LBPA integrated intensity (sum per cell), Z-score; higher = more LBPA staining
# Outline: (§1)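 In duplicate 384-well imaging plates, 3,500 HeLa MZ or A431 cells in 20 µl per well were seeded onto 5 µl of 10 µM compound solution. The cells were incubated for 18 h, fixed in 4% PFA and stained with 6C4 anti-LBPA antibody, filipin, propidium iodide and CellTracker green before four 20× images were acquired per well. Values are AcuityXpress-normalised Z-scores of per-cell integrated LBPA or filipin intensity, obtained by MetaXpress segmentation over the whole cell or in LBPA endosomes.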
# HeLa MZ [2] = test: as above
# Outline: as §1
# A431 [3] = test: whole-cell filipin (free cholesterol) integrated intensity, Z-score; higher = more cholesterol staining
# Outline: as §1
# HeLa MZ [4] = test: as above
# Outline: as §1
# A431 [5] = test: filipin (cholesterol) integrated intensity within LBPA endosomes, Z-score; higher = more cholesterol in LBPA endosomes
# Outline: as §1
# HeLa MZ [6] = test: as above
# Outline: as §1
Compound,LBPA endosome anti-LBPA integrated intensity (z-score) (A431 [1]),LBPA endosome anti-LBPA integrated intensity (z-score) (HeLa MZ [2]),whole-cell filipin (z-score) (A431 [3]),whole-cell filipin (z-score) (HeLa MZ [4]),filipin (z-score) (A431 [5]),filipin (z-score) (HeLa MZ [6])
O=C(c1ccccc1)c1ccc2n1CCC2C(=O)O (centres undefined) [Ketorolac tromethamine],-0.483,0.0549,-0.702,-0.443,-0.478,-0.538
C1N2CN3CN1CN(C2)C3 [Methenamine],-0.374,0.113,-0.146,0.773,-0.379,-0.0431
CC(Oc1c(Cl)cccc1Cl)C1=NCCN1 (centres undefined) [Lofexidine],-0.44,0.792,-0.761,-0.717,-0.424,-0.23
COC1=C(OC)C(=O)C(CCCCCCCCCCO)=C(C)C1=O [Idebenone],-0.691,-0.73,-0.893,-0.402,-0.585,-0.582
CC1COc2c(N3CCN(C)CC3)c(F)cc3c(=O)c(C(=O)O)cn1c23 (centres undefined) [Ofloxacin],-0.519,-0.166,-0.939,0.125,-0.532,-0.106
N=C(N)NC(=N)NCCc1ccccc1 [Phenformin hydrochloride],-0.459,0.0471,-0.366,1.16,-0.42,-0.335
CCCCC(C)(O)C/C=C/[C@H]1[C@H](O)CC(=O)[C@@H]1CCCCCCC(=O)OC (mixture of isomers) [Misoprostol],-0.446,-0.811,0.395,-0.741,-0.436,-0.608
CCN1C(=O)NC(c2ccccc2)C1=O (centres undefined) [Ethotoin],-0.277,-0.178,-0.136,-0.484,-0.353,-0.513
CN(C)CCOC(c1ccccc1)c1ccccc1 [Diphenhydramine hydrochloride],-0.431,-0.0117,-0.136,-0.63,-0.485,-0.0904
CN1CCCN=C1/C=C/c1cccc(O)c1 [Oxantel pamoate],-0.563,-0.852,-0.857,-0.729,-0.5,-0.659
C#Cc1cccc(Nc2ncnc3cc(OCCOC)c(OCCOC)cc23)c1 [Erlotinib],1.24,2.03,-0.02,0.532,0.124,0.831
CN1CCN(c2c(F)cc3c(=O)c(C(=O)O)cn4c3c2SCC4)CC1 [Rufloxacin],-0.614,-0.736,0.0183,-0.289,-0.534,-0.17
OCCN1CCN(CCCN2c3ccccc3Sc3ccc(C(F)(F)F)cc32)CC1 [Fluphenazine dihydrochloride],2.14,0.746,-0.522,0.27,2.23,3.52
CCOc1ccccc1OC(c1ccccc1)C1CNCCO1 (centres undefined) [Reboxetine mesylate],-0.315,0.133,-0.477,-0.595,-0.205,-0.384
NC12CC3CC(CC(C3)C1)C2 [Adamantamine fumarate],-0.644,-1.51,-0.89,-0.605,-0.499,-0.616
C[C@]12CCC(=O)C=C1CC[C@@H]1[C@@H]2C(=O)C[C@@]2(C)[C@H]1CC[C@]2(O)C(=O)CO [Cortisone],-0.412,0.126,-0.734,-0.61,-0.464,-0.486
CCOC(=O)C1=C(C)NC(C)=C(C(=O)OC)C1c1cccc(Cl)c1Cl (centres undefined) [Felodipine],-0.574,-0.618,-0.869,-0.774,-0.49,-0.476
C#C[C@]1(O)CC[C@H]2[C@@H]3CCC4=CCCC[C@@H]4[C@H]3CC[C@@]21C [Lynestrenol],-0.602,-1.13,-1.14,-0.677,-0.563,-0.697
Cc1onc(-c2c(Cl)cccc2Cl)c1C(=O)N[C@@H]1C(=O)N2[C@@H]1SC(C)(C)[C@@H]2C(=O)O [Dicloxacillin sodium salt hydrate],-0.319,-0.38,-0.616,-0.567,-0.395,-0.582
